The sample as a whole holds a higher share of hits than the screen did.
FECH block – inhibitors of human ferrochelatase, primary screen, biochemical, purified FECH, Ni-mesoporphyrin absorbance | Ni-mesoporphyrin absorbance 550 nm | hit rate 3.3% among 20,000 | calls only at 10 µM (by protocol) | AID 1671448, 2021;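 active means enzyme reaction rate more than 3 SD below the solvent-only control wells on the same plate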;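 further: lower slope than DMSO wells means FECH inhibition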
Target sequence (P22830 whole entry, looked up): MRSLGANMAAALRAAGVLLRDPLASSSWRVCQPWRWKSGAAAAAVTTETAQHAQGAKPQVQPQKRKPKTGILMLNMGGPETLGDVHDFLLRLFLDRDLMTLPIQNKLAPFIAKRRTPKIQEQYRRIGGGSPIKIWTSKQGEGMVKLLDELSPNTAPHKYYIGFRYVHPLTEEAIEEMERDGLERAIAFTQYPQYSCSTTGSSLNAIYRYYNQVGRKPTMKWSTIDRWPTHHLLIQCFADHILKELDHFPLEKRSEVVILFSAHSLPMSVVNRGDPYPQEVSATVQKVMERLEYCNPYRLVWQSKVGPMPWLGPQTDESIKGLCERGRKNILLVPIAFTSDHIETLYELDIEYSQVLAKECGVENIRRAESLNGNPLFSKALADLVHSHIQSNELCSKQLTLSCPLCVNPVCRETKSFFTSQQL
Calls only; 0 = inactive; + = active, no number.

SMILES	FECH block
O=C(c1ccnc(-n2cnnc2)c1)N1CCCC2(CCNC2)C1 (configuration not stated)	0
Cc1cc(C)c(CNc2cc(C(C)C)nc(C)n2)cn1	0
c1ccc2[nH]c(C3NCCc4[nH]cnc43)nc2c1 (configuration not stated)	+
CCC(=O)c1ccc(OCC(=O)N2CCCN3CCC[C@H]3C2)cc1	0
Cc1ccc(C)c(CN2CCCN(Cc3ccccc3)S2(=O)=O)c1	0

Screens deposited in PubChem BioAssay by Corson Lab, School of Medicine, Indiana University.
